In all, about 18,000 sequences were measured (“log2 normalized intensity”: median about 0.36, highest 2% from about 7.3 on). Shown is part of a subset that was picked to be rich in the highest values.

The experiment addresses T1, HNF4alpha8 (COS-7 nuclear extract) (Homo sapiens, UniProt P41235-5 1-452).
T1 sequence: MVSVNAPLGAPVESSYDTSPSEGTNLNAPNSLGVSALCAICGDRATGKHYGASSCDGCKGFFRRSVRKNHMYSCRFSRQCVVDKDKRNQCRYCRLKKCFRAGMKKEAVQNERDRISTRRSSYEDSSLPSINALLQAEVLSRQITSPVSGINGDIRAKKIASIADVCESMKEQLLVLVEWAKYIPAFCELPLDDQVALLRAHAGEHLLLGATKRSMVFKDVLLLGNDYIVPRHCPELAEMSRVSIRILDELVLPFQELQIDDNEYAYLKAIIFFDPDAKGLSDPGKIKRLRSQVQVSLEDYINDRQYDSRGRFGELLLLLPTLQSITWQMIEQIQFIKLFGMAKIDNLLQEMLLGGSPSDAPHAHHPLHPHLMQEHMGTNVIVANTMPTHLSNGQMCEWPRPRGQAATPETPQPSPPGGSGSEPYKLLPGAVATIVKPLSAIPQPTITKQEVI
Briefly: protein-binding microarray; COS-7 nuclear extract on double-stranded Agilent 4x180k PBM; binding buffer, salt, pH and temperature not given in the material; high values mean tight binding. The note with it: chain copies: 2; label: 3' end of strand 1 on the slide; dsDNA, one strand shown. In a few lines:
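Nuclear extracts from COS-7 cells expressing a transiently transfected human HNF4α isoform were put on a custom Agilent SurePrint G3 4x180k array carrying ~44,000 double-stranded ~60-nt test sequences in quadruplicate. Imaging used an Agilent G2565CA scanner at 2-µm resolution. Binding signal is the background-corrected, normalized gProcessedSignal from Agilent software.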
On to “ACATTTTTATCCTTTTTTGAAGGTTAAAGTGCCTAGGGAGATTAGAGTATCGGTCGA”, for which the binding signal was 3 log2 normalized intensity.

For the sequence “GACTTTGGTTGGATTTCTTGGCTTCTCTTGGCCTAGGGAGATTAGAGTATCGGTCGA”, the binding signal came out at 0.989 log2 normalized intensity.

As for “GACCTTTGACCTTTATACCTGTACGTTACTGCCTAGGGAGATTAGAGTATCGGTCGA”, the binding signal was 7.64 log2 normalized intensity.

Turning to “TTGTTCAATAAGCAATACATTGAACTTTGAGCCTAGGGAGATTAGAGTATCGGTCGA”, the binding signal was 8.23 log2 normalized intensity.

For the sequence “GGGGACCTTTGGCCTTTACCTGTTACTTATGCCTAGGGAGATTAGAGTATCGGTCGA”, the binding signal was 4.06 log2 normalized intensity.

Consider “TTACAGTGTGAATCTCCAACAAGGCAGGAGGCCTAGGGAGATTAGAGTATCGGTCGA”, for which the binding signal turned out to be -0.531 log2 normalized intensity.

On to “GTTTACTCATGTGGTCCTAAGACTGACCTTGCCTAGGGAGATTAGAGTATCGGTCGA”, for which the binding signal was 4.61 log2 normalized intensity.

With “ACCCCTGAATAGGTCTTGGAATGTGACGGCGCCTAGGGAGATTAGAGTATCGGTCGA”, the binding signal was 1.5 log2 normalized intensity.

For “CTCAGTCATACCACATGGATGGATTCAGATGCCTAGGGAGATTAGAGTATCGGTCGA”, the binding signal is 0.256 log2 normalized intensity.

For “CTCCCCCACGACAGAATTGACTCTTCGTTTGCCTAGGGAGATTAGAGTATCGGTCGA”, the binding signal is 2.63 log2 normalized intensity.

Regarding “CCAAAGTCCAAAGTCCAGTCTTATCTGAGAGCCTAGGGAGATTAGAGTATCGGTCGA”, the binding signal is 7.93 log2 normalized intensity.

“TTTGAAGGTTAAAGTCCATTTTTGAGGACCGCCTAGGGAGATTAGAGTATCGGTCGA”: the binding signal is 6.47 log2 normalized intensity.

With “GGGTCATGGAGCTGGAGGGCAAAGGTCAGAGCCTAGGGAGATTAGAGTATCGGTCGA”, the binding signal came out at 8.54 log2 normalized intensity.

On to “CATTTTTTTCCACCCTCCCCTCCCCCTCCTGCCTAGGGAGATTAGAGTATCGGTCGA”, for which the binding signal came to 6.32 log2 normalized intensity.

With “TCAAATATTTGGATAATGTGCCCTTTGTACGCCTAGGGAGATTAGAGTATCGGTCGA”, the binding signal is 7.39 log2 normalized intensity.

As for “GCCATGGACTGCTGACCTTTGAACCCTGAGGCCTAGGGAGATTAGAGTATCGGTCGA”, the binding signal worked out at 10.3 log2 normalized intensity.

Consider “CCATACCTCTTGCGTGTTATCTATGGAACAGCCTAGGGAGATTAGAGTATCGGTCGA”, for which the binding signal amounted to 1.67 log2 normalized intensity.

As for “GGCTTGATCCCTGAACTTTGCTCCCACCCTGCCTAGGGAGATTAGAGTATCGGTCGA”, the binding signal was found to be 6.25 log2 normalized intensity.

In the case of “CCAACACAGAAGCCTTTTGTTCTTTGTGTGGCCTAGGGAGATTAGAGTATCGGTCGA”, the binding signal is 1.47 log2 normalized intensity.

In the case of “GCTCCTGTTCCTTTGTTACACTGGCTGCCCGCCTAGGGAGATTAGAGTATCGGTCGA”, the binding signal is 2.08 log2 normalized intensity.

For “ACCGACCTTTGGTTCCTGAACTCAAACCCCGCCTAGGGAGATTAGAGTATCGGTCGA”, the binding signal came to 3.35 log2 normalized intensity.

Turning to “GATAAAGCAGGTTGTACCTTGACCCAAGAAGCCTAGGGAGATTAGAGTATCGGTCGA”, the binding signal came out at 5.6 log2 normalized intensity.

For the sequence “CTCAAAGTCTAACCCAACTAAGAACACAGTGCCTAGGGAGATTAGAGTATCGGTCGA”, the binding signal is 1.24 log2 normalized intensity.

For the sequence “ATTTTTCCCTTTGATATTTATCAAGATGAAGCCTAGGGAGATTAGAGTATCGGTCGA”, the binding signal is 0.842 log2 normalized intensity.

Regarding “CCTTGACCCTTCCTCCCATTTGCTGCTCTAGCCTAGGGAGATTAGAGTATCGGTCGA”, the binding signal was 1.81 log2 normalized intensity.

On to “GGCAGATATGAAAGAGCCATGGACTGCTGAGCCTAGGGAGATTAGAGTATCGGTCGA”, for which the binding signal turned out to be -0.289 log2 normalized intensity.

For the sequence “AGCTGGACTTTGAACTTCATGTGTGGTGCAGCCTAGGGAGATTAGAGTATCGGTCGA”, the binding signal came to 6.95 log2 normalized intensity.

Regarding “CCTTTTTTGAAGGTTAAAGTCCATTTTTGAGCCTAGGGAGATTAGAGTATCGGTCGA”, the binding signal came out at 7.52 log2 normalized intensity.

Regarding “AGAGCAGGAATTCTGATCTTTGACCTCTCCGCCTAGGGAGATTAGAGTATCGGTCGA”, the binding signal came out at 8.08 log2 normalized intensity.

Turning to “GACCAGTCTGCCTGACTCCAGAGTCCAAACGCCTAGGGAGATTAGAGTATCGGTCGA”, the binding signal is 4.23 log2 normalized intensity.

Consider “GCTGATGCAGAGGGTGCAAAGTTTTTAAAGGCCTAGGGAGATTAGAGTATCGGTCGA”, for which the binding signal amounted to 1.28 log2 normalized intensity.

With “ATGTACATGGACTTTGAACCAAGATATGCTGCCTAGGGAGATTAGAGTATCGGTCGA”, the binding signal came out at 7.68 log2 normalized intensity.

For the sequence “AATGCACTGGTGACTTTAAGTTGACTCCAAGCCTAGGGAGATTAGAGTATCGGTCGA”, the binding signal stood at -0.366 log2 normalized intensity.

As for “ATTGGCTTGGCTGTGTCCCTTGACCAAAGGGCCTAGGGAGATTAGAGTATCGGTCGA”, the binding signal is 2.62 log2 normalized intensity.

As for “CCTGTCCAAAGGTCATCTGTCACTCTAGATGCCTAGGGAGATTAGAGTATCGGTCGA”, the binding signal is 6.02 log2 normalized intensity.

Take “GTGCAAAGGCCTTAAAGTGTAAATATTTGAGCCTAGGGAGATTAGAGTATCGGTCGA”: the binding signal came out at 0.546 log2 normalized intensity.

In the case of “GGTCAATGTGCACATTCGAAGTTTTGCTCCGCCTAGGGAGATTAGAGTATCGGTCGA”, the binding signal is 1.65 log2 normalized intensity.

Consider “TCAAGCTCAATGCAACCAGTTGGTGGGTCAGCCTAGGGAGATTAGAGTATCGGTCGA”, for which the binding signal is 1.44 log2 normalized intensity.

With “AATGATGATGACTTTTGACCCCAGGGGAAAGCCTAGGGAGATTAGAGTATCGGTCGA”, the binding signal was 6.38 log2 normalized intensity.

“TTGCCCTTCTTGGATGCCCTTCCCTAACCCGCCTAGGGAGATTAGAGTATCGGTCGA”: the binding signal was 3.04 log2 normalized intensity.

Take “ATATGAAAGAGCCATGGACTGCTGACCTTTGCCTAGGGAGATTAGAGTATCGGTCGA”: the binding signal is 7.13 log2 normalized intensity.

Regarding “TATGTTAATGGCAGAATCAAAGGTCAAAATGCCTAGGGAGATTAGAGTATCGGTCGA”, the binding signal was found to be 5.17 log2 normalized intensity.

Turning to “ATCCTGCAGTTCCTGATCTTTGACCTGGAGGCCTAGGGAGATTAGAGTATCGGTCGA”, the binding signal was 6.23 log2 normalized intensity.

Turning to “ACTCATTTCACATTGGTGCCCTTTGCCTTTGCCTAGGGAGATTAGAGTATCGGTCGA”, the binding signal came out at 4.99 log2 normalized intensity.

Consider “TTTGCTCACTGTAACCTTTGCCCCCCAAGTGCCTAGGGAGATTAGAGTATCGGTCGA”, for which the binding signal was 9.22 log2 normalized intensity.

The values are drawn from article PMC10726135, “HNF4α isoforms regulate the circadian balance between carbohydrate and lipid metabolism in the liver”.
